We go through five compounds from PubChem BioAssay.

Activity calls are given as the source filed them.

Assay [1] in a line: binders of probe aFSTL3 on microarray, primary screen, stem cell growth factor project, biochemical, small-molecule microarray, fluorescence 635/667 (AID 1064).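 Also: measures binding of the biotinylated anti-FSTL3 antibody to printed compounds.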 As to conditions: higher = more signal.
A short description of assay [2]: binders from COS7 lysate, DM2A8 probe, primary screen, torsin A project, cell lysate, small-molecule microarray, fluorescence 635/667 (AID 1065). The conditions noted are these: higher = more signal, COS7 lysate expressing mutant human TOR1A.
Assay [3] can be described thus: binders of probe aFGF2 on microarray, primary screen, stem cell growth factor project, biochemical, small-molecule microarray, fluorescence 635/667 (AID 1067).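 Also: measures binding of biotinylated aFGF2 protein to printed compounds on slides; z-score merges feature fluorescence and signal-to-noise across triplicate slides.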 The conditions noted are these: higher = more signal.
A short description of assay [4]: binders of probe aFGF10 on microarray, primary screen, stem cell growth factor project, biochemical, small-molecule microarray, fluorescence 635/667 (AID 1071).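 Also: score merges 667 nm spot intensity and signal to noise from triplicate slides.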 As to conditions: higher = more signal.
The target in assay [5] is Neurogenic locus notch homolog protein 2 (Homo sapiens) (UniProt Q04721). Description: Notch2 binders on small-molecule microarrays, primary screen, biochemical, small-molecule microarray, 635 nm fluorescence, stem cell growth factors (AID 1073). The conditions noted are these: Notch2 binding, higher = more signal.
For assay [6], the target named is Pro-neuregulin-1, membrane-bound isoform (Homo sapiens) (UniProt Q02297). Description: NRG1 binders on small-molecule microarrays, primary screen, psychiatric disease protein project, biochemical, small-molecule microarray, fluorescence 635/667 (AID 1075).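 Also: score combines 667 nm spot fluorescence with signal to noise.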 The conditions noted are these: NRG1 binding, 635 nm fluorescence, higher = more signal.
Assay [7] has as its system Neuregulin-1 EGF-like domain. Description: binders of neuregulin-1 EGF-like domain, primary screen, biochemical, small-molecule microarray, 635 nm fluorescence (AID 1081).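 Also: binding of the protein to compounds printed on small-molecule microarray slides.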 As to conditions: small-molecule microarray binding, higher = more signal.
The nature of assay [8]: FRG1 promoter luciferase signal modulators, primary screen, FRG1 inhibition for FSHD, cell-based, C2C12 myotubes, firefly/Renilla luciferase, luminescence (AID 1084). As to conditions: higher = more signal, called active from +8 up or from −8 down.
Assay [9] in a line: binders of probe aFST on microarray, primary screen, stem cell growth factor project, biochemical, small-molecule microarray, fluorescence 635/667 (AID 1086).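 Also: score merges 667 nm fluorescence with signal-to-noise of each printed compound spot.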 As to conditions: higher = more signal.
Assay [10] is described as follows: binders of probe aHhip on microarray, primary screen, stem cell growth factor project, biochemical, small-molecule microarray, fluorescence 635/667 (AID 1087).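 Also: score merges spot fluorescence at 667nm with spot signal to noise ratio.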 As to conditions: higher = more signal.
The test system of assay [11] is PRMT1 (protein arginine N-methyltransferase 1). Nature of the assay: PRMT1 binders on small-molecule microarrays, primary screen, biochemical, small-molecule microarray, 635 nm fluorescence (AID 1088).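 Also: binding of Prmt1 protein to compounds spotted on small-molecule microarray slides.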 The conditions noted are these: small-molecule microarray binding, higher = more signal.
A short description of assay [12]: yeast growth modulation, basal conditions, primary screen, YJM789 clinical isolate, OD600, 24 h (AID 1089).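 Also: growth of clinical yeast isolate S. cerevisiae YJM 789 seeded 1000 cells per well; test concentration not given here.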 The conditions noted are these: S. cerevisiae YJM789 growth, higher = more signal, called active from +8 up or from −8 down.
The nature of assay [13]: fission yeast growth modulation, primary screen, strain 972, OD600, 24 h, no modulator (AID 1090).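 Also: basal condition with compound alone and no growth modifier present; test concentration not given here.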 The conditions noted are these: S. pombe 972 growth, higher = more signal, called active from +8 up or from −8 down.
Assay [14] in a line: S. cerevisiae growth modulation with rapamycin, primary screen, strain BY4716, OD600, 96 h (AID 1091). Also: test concentration not given here. The conditions noted are these: higher = more signal, called active from +8 up or from −8 down.
In assay [15] the target is Torsin-1A-interacting protein 2 (Homo sapiens) (UniProt Q8NFQ8). Description: LULL1 binders on small-molecule microarray, primary screen, cell lysate, human LULL1 lysate, 635/667 nm fluorescence (AID 1092).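 Also: probe is lysate of COS7 cells overexpressing human LULL1; score merges per-feature 667 nm fluorescence with signal-to-noise.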 As to conditions: hLULL1 lysate binding, 635 nm fluorescence, higher = more signal.
Assay [16] can be described thus: E. coli growth modulation, two-sided OD650, primary screen, E. coli filamentation project, strain DRC41, 24 h (AID 1093).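 Also: MC1000 strain lacking acrAB efflux and sulA so SOS filamentation is blocked; test concentration not given here.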 The conditions noted are these: OD650, 24 h, higher = more signal, called active from +8 up or from −8 down.
Assay [17] is described as follows: small-molecule microarray binders of probe aLefty2, primary screen, biochemical, biotinylated probe, 635/667 nm fluorescence (AID 1094).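 Also: score merges spot fluorescence near 667 nm with spot signal-to-noise ratio.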 As to conditions: higher = more signal.
The subject of assay [18] is Noggin (protein binding on small-molecule microarray). Description: Noggin binders on small-molecule microarray, primary screen, biochemical, 635/667 nm fluorescence (AID 1095).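 Also: score merges 667 nm feature fluorescence with signal to noise over triplicate slides.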 As to conditions: 635 nm fluorescence, higher = more signal.
Assay [19] concerns the target Neurogenic locus notch homolog protein 3 (Homo sapiens) (UniProt Q9UM47). Description: NOTCH3 binders on small-molecule microarray, primary screen, biochemical, 635/667 nm fluorescence (AID 1096). As to conditions: NOTCH3 binding, 635 nm fluorescence, higher = more signal.
Assay [20] in a line: small-molecule microarray binders of probe aEGFR, primary screen, biochemical, biotinylated probe, 635/667 nm fluorescence (AID 1097).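 Also: probe is a biotinylated anti-EGFR antibody binding compounds printed on slides; score combines fluorescence near 667 nm and signal to noise of each spot.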 As to conditions: higher = more signal.

Sequence of Neurogenic locus notch homolog protein 3 (Homo sapiens) (Q9UM47 whole entry, looked up): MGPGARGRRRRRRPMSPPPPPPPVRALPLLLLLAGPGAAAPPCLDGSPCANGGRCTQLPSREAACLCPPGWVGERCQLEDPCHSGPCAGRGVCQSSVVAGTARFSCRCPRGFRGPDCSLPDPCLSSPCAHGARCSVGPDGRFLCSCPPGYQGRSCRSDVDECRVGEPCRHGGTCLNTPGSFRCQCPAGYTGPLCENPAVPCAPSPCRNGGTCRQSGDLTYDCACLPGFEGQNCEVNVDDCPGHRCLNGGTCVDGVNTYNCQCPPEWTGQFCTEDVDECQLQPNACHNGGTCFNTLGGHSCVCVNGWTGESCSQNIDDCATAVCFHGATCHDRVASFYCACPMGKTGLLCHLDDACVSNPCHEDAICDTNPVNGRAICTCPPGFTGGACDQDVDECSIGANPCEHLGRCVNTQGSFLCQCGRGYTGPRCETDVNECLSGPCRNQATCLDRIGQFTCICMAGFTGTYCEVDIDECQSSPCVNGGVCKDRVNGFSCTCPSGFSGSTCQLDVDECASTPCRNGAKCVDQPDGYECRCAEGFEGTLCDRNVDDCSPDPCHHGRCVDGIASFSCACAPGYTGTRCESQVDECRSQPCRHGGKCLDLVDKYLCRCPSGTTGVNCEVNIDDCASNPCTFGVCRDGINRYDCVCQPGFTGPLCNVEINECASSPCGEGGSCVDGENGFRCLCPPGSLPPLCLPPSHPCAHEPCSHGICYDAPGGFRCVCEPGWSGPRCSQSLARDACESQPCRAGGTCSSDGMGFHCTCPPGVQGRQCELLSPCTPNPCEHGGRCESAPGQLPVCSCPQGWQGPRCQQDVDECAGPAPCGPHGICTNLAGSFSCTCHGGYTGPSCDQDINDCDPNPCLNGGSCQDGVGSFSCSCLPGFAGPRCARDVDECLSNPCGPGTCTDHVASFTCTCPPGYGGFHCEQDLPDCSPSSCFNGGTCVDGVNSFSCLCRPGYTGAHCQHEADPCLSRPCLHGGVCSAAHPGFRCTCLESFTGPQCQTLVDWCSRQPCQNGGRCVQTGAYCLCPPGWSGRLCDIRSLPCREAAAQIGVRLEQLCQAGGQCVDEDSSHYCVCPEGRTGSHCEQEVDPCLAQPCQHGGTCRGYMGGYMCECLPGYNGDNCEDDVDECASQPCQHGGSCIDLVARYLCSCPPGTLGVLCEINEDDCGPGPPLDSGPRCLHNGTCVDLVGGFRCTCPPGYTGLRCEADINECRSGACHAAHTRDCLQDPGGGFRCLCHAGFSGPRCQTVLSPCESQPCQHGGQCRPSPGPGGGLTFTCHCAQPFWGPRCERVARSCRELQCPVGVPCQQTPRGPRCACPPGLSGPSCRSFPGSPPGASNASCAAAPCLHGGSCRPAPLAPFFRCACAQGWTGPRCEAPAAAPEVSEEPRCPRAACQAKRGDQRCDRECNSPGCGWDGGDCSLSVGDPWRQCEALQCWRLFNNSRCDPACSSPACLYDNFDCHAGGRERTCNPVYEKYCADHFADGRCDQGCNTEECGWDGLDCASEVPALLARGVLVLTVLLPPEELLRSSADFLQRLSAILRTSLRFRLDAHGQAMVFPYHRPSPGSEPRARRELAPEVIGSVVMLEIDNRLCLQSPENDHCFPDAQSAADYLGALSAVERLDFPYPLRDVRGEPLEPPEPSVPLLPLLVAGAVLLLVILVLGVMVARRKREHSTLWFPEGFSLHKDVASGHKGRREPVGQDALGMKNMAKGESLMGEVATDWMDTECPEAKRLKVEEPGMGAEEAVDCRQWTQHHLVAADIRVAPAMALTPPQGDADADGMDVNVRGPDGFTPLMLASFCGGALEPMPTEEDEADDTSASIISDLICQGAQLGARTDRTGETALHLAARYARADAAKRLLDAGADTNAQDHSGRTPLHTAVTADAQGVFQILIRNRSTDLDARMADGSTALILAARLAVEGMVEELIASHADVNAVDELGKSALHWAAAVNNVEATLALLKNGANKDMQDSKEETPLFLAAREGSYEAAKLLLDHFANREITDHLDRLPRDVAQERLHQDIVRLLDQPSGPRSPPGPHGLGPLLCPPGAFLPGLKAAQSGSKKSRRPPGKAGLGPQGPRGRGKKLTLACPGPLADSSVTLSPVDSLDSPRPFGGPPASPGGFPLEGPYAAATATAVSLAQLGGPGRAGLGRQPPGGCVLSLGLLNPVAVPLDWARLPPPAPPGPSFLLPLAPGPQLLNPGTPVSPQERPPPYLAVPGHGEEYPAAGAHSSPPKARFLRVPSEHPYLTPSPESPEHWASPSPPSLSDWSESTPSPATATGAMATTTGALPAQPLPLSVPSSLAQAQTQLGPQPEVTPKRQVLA
Sequence of Pro-neuregulin-1, membrane-bound isoform (Homo sapiens) (Q02297 whole entry, looked up, the tested form may be a part, canonical isoform): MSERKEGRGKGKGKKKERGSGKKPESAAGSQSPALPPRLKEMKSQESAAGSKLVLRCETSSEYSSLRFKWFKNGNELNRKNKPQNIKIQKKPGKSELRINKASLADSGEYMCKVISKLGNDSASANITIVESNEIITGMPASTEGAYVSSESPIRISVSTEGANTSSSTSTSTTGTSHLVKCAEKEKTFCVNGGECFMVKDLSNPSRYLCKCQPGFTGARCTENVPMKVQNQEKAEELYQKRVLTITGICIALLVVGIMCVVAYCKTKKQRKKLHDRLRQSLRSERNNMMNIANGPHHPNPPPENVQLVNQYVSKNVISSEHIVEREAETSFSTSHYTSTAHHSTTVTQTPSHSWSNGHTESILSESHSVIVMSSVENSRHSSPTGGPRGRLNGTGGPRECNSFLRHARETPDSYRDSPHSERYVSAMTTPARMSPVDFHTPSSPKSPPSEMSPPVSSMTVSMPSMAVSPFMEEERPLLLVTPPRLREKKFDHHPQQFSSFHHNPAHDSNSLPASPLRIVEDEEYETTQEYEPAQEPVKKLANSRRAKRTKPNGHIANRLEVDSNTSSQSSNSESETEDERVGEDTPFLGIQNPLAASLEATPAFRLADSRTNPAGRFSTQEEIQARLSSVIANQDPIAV
Sequence of Torsin-1A-interacting protein 2 (Homo sapiens) (Q8NFQ8 whole entry, looked up): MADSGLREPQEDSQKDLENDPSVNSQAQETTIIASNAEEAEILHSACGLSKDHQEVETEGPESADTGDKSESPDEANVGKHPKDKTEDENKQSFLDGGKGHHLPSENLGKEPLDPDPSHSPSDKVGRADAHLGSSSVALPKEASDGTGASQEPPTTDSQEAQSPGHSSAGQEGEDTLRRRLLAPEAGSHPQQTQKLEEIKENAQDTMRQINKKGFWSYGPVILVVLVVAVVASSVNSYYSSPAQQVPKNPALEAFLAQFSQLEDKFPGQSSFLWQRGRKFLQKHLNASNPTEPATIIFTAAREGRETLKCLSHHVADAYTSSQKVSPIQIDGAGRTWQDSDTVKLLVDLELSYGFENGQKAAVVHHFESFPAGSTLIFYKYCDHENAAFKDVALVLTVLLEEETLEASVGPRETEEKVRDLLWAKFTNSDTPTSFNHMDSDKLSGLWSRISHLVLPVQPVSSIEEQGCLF

`C[N+](C)(C)CCCC[C@@H]1NC(=O)[C@@H]2C[C@H](C(=O)NCc3ccc(F)cc3)[C@H](c3ccc(O)cc3)N2C1=O`: the composite z-score in [1] was 0.315; in assay [2], -0.4; in assay [3], -0.148; in [4], -0.447; in assay [5], -1.3; in assay [6] it was 1.3. For the same compound, the composite z-score in assay [7] was 1.38; in [9], -0.936; in assay [10], -0.201; in [11], 0.116; in [15], 1.76; in assay [17], -0.139. Further, the composite z-score in [18] is 0.401; in assay [19], -0.146; in [20], -0.271. Moreover, the z-score in assay [8] was 0.337 (inactive); in assay [12] it was 0.166 (inactive); in [13] it was 0.519 (inactive); in [14] it was 0.425 (inactive); in [16], -0.66 (inactive).

On to `C=C(CCCC)/C(=C/C[C@H](OC(=O)c1ccncc1)c1ccccc1OCCO)c1cc(C(=O)OC)ccc1OC`, for which the composite z-score in assay [1] is -0.17; in assay [2] it was 0.963; in assay [3], -0.0591; in [4], 0.845; in assay [5] it was 0.101; in [6], -0.217. In addition, the composite z-score in assay [7] was 0.787; in assay [9] it was 0.416; in assay [10], -0.0237; in assay [11], 1.34; in assay [15] it was 2.31; in assay [17], -0.0942. For the same compound, the composite z-score in assay [18] was 0.502; in assay [19], 0.647; in assay [20] it was -0.15. In addition, the z-score is 0.908 (inactive) in assay [8]; 0.47 (inactive) in assay [12]; 0.333 (inactive) in [13]; 1.42 (inactive) in [14]; 0.588 (inactive) in assay [16].

With `CC(C)N1C(=O)c2ccccc2[C@](C)(C(=O)NCC(F)(F)F)[C@@H]1c1ccc(CO)cc1`, the composite z-score in assay [1] is 0.531; in assay [2], -0.226; in assay [3], -0.0698; in assay [4], -1; in [5], -0.334; in [6], 0.583. Also, the composite z-score in assay [7] was 0.107; in assay [9] it was -0.299; in [10] it was -0.105; in assay [11], -0.42; in assay [15], 1.64; in [17] it was 0.146. Also, the composite z-score in assay [18] is -1.4; in [19], -0.445; in assay [20] it was -0.179. The z-score in assay [8] was -0.229 (inactive); in assay [12] it was -0.337 (inactive); in [13], -0.837 (inactive); in assay [14] it was -0.674 (inactive); in [16] it was 0.537 (inactive).

`CCCc1cc2c(n1CCc1ccc(Cl)cc1)C(C)C1CN(C(=O)c3ccccc3)C(C)(C(=O)OC)C21` (stereo not given): the composite z-score in assay [1] turned out to be 1.44; in assay [2], 0.721; in [3] it was 0.384; in assay [4] it was 0.204; in assay [5] it was 1.73; in assay [6], 1.78. Further, the composite z-score amounted to 0.937 in [7]; 1.1 in assay [9]; 2.27 in [10]; 0.396 in assay [11]; 3.31 in assay [15]; 0.342 in assay [17]. The composite z-score in assay [18] is -1.01; in assay [19], 1.04; in assay [20], 0.131. Moreover, the z-score in assay [8] is 1.91 (inactive); in [12], 0.318 (inactive); in assay [13], -0.29 (inactive); in assay [14] it was 1.03 (inactive); in assay [16], -2.17 (inactive).

As to `O=C1C[C@@](C(=O)NCc2ccccc2)(c2ccc([N+](=O)[O-])cc2)[C@@H](c2ccc(CO)cc2)N1C1CCCCC1`, the composite z-score was -0.709 in assay [1]; 0.858 in assay [2]; -0.101 in assay [3]; 0.104 in [4]; 0.324 in assay [5]; 1.4 in [6]. The composite z-score in assay [7] is 1.31; in assay [9], 0.117; in assay [10], -0.158; in assay [11], 1.57; in [15] it was 3.09; in assay [17] it was -0.206. For the same compound, the composite z-score in assay [18] was 0.65; in assay [19], 0.846; in assay [20] it was -0.14. In addition, the z-score in [8] was -1.47 (inactive); in assay [12], -1.69 (inactive); in [13], -0.221 (inactive); in [14] it was 1.08 (inactive); in assay [16], 0.78 (inactive).
